Hits are enriched below; roughly 1.7% of the tested compounds scored in any of these assays.
GLP-1R inv ag = qHTS of GLP-1 Receptor Inverse Agonists (Inhibition Mode); Potency, µM (titrated, usually from 38.3 µM), for inactives: at the highest dose activity change, negative = inhibition, actives largely listed as inhibitors; HEK293 GLP-1R CRE-luciferase, luminescence, 24 h; GLP-1R form is constitutively active; 1.6% of 410,000 active; Glucagon-like peptide 1 receptor (Homo sapiens), P43220; AID 624417, 2012; note: potency is the fitted concentration of half-maximal effect; % is set by controls: 0 for no effect and ±100 for the full control effect; nearly all actives have a fitted effect of over 55% in size
Target sequence (P43220 whole entry, looked up): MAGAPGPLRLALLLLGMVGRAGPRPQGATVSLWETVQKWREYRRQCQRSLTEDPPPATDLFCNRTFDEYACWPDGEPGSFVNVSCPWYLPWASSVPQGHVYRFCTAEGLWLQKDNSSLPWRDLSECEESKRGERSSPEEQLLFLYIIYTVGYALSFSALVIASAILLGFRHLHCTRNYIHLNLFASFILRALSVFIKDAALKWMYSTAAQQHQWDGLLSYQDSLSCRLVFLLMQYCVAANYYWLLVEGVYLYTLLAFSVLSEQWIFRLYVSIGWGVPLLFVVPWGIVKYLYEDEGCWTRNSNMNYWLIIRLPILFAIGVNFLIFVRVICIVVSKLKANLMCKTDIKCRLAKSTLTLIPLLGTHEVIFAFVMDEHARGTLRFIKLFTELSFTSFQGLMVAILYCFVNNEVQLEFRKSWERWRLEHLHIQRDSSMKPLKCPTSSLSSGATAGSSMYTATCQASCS
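Stable HEK293 clone (constitutively active GLP-1R + cAMP-response luciferase); 200 cells/uL plated, 12 h pre-culture, compound 24 hr, 37 deg C/5% CO2; detection reagent 12 min RT; luminescence.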
PTHR1 agonist = qHTS for PTHR1 Agonists: Primary Screen; HEK293 GP2 PTHR1 cells, GloSensor cAMP luminescence, 1 h; Potency, µM (highest dose often 115 µM), inactives show at the top dose activation, usual class: activators; Parathyroid hormone/parathyroid hormone-related peptide receptor (Homo sapiens), Q03431; 0.075% of 410,000 active; note: potency is the fitted concentration of half-maximal effect; nearly all actives have a fitted effect of over 55% in size
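HEK-293-derived GP2 cells expressing PTHR1 and a GloSensor cAMP reporter, 3,000/well, plated overnight, given luciferin plus IBMX (each 0.5 mM as added) for 1 h at 37 °C, then compound for 1 h at 37 °C. Luminescence was read after 15 min at room temperature.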
GLP-1R agonist = qHTS of GLP-1 Receptor Agonists; Glucagon-like peptide 1 receptor (Homo sapiens), P43220; HEK293 GLP-1R CRE-luciferase, luminescence, 4-6 h; cells express a hypersensitive GLP-1R form; Potency, µM (highest dose often 45.6 µM), without a hit: top-dose activation, actives largely listed as activators; 0.007% of 380,000 active; note: potency is the fitted concentration of half-maximal effect; % of control where 0% means no effect
mIDH1 inhibitor = qHTS for Inhibitors of mutant isocitrate dehydrogenase 1 (IDH1): qHTS. Isocitrate dehydrogenase [NADP] cytoplasmic (Homo sapiens), O75874. IDH1-R132H enzyme, NADPH consumption, diaphorase/resazurin fluorescence. Potency, µM (top dose mostly 76.6 µM), for inactives: at the highest dose activity change, negative = inhibition, hits mostly inhibitors. 0.093% of 390,000 active; note: potency is the fitted concentration of half-maximal effect; % is set by controls: 0 for no effect and ±100 for the full control effect; nearly all actives have a fitted effect of over 65% in size
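IDH1-R132H (0.5 ug/mL dispensed) in pH 7.5 Tris buffer was preincubated 30 min with compound, then given a substrate mix of 0.016 mM NADPH and 2 mM alpha-KG for 80 min at room temperature; remaining NADPH was read by diaphorase/resazurin fluorescence.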
LDHA inh = qHTS assay for inhibitors of human lactate dehydrogenase; 0.15% of 480,000 active; activity change, % (values are at about 110 or 230 µM); AID 1347041, 2019; L-lactate dehydrogenase A chain (Homo sapiens), P00338; purified LDHA, NADH/diaphorase-resazurin fluorescence; active compounds read low; in the data active = activity change below about -30%; inconclusive = mostly about -25% to -30%;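 note: plate controls were DMSO wells for no effect and wells without enzyme for full effect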
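Human LDH5 at 2 nM final in Tris HCl pH 7.4 with 0.06 mM NADH and 0.2 mM pyruvate, reacted 5 minutes at room temperature. Remaining NADH coupled via diaphorase/resazurin; resorufin fluorescence read at 0 and 20 minutes, normalized to enzyme-free and DMSO wells.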
GLP1R cytotox = qHTS of GLP-1 Receptor Inverse Agonists: Cytotox Screen; HEK293 cAMP-luciferase reporter cells, luminescence, 24 h; Potency, µM (doses to about 38.3 µM), for the others: at the top dose activity change, negative = inhibition, usual class: inhibitors; 0.13% of 410,000 active; AID 624418, 2012;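 note: loss of luciferase light is scored as toxicity; potency is the fitted concentration of half-maximal effect; % is set by controls: 0 for no effect and ±100 for the full control effect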
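Quantitative HTS format, 1536 wells, 200 cells/uL seeded. Compounds: 23 nL, 24 h, 37 °C. Detection: luciferase reagent, luminescence at 12 min RT; decreased signal taken as cytotoxic.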
* marks the source's active call; other numbers are inactive results; i = inactive; ? = inconclusive; · = no result shown; [ ] = remark or other dose. Unless noted, calls come from the whole dose curve; as a rule, active = well fitted curve in the direction sought with a large enough effect; inconclusive = small, poorly fitted or top-dose-only effect, or another doubt; inactive = no such curve, though single readings can be large; an effect the other way counts as inactive or inconclusive.

SMILES	GLP-1R inv ag	PTHR1 agonist	GLP-1R agonist	mIDH1 inhibitor	LDHA inh	GLP1R cytotox
O=C(CN1CCCCC1)N1CCCN(S(=O)(=O)c2ccccc2)C1c1ccccc1 (stereo unspecified)	·	·	·	·	-2	·
NS(=O)(=O)c1ccc(CCNCc2ccccc2OCc2ccc(Cl)cc2)cc1	7.9µM*	-21%	-5%	-4%	-3	-29%
COC(=O)c1ccc(C2c3c(-c4ccccc4O)n[nH]c3C(=O)N2Cc2ccncc2)cc1 (stereo unspecified)	9%	i	·	-14%	5	-3%
C=CCn1c(COc2ccccc2)nnc1SC(C)C(=O)N/N=C/c1cc(Cl)ccc1O (stereo unspecified)	8.9µM*	-13%	-17%	-6%	0	-10%
O=C(c1ccccc1)c1ccccc1C(=O)c1ccccc1	8.9µM*	-22%	18%	7%	-5	46%
COc1cccc(Oc2c(C)oc3cc(OCc4ccccc4F)ccc3c2=O)c1	·	·	·	·	14	·
CCCN1CCN(C(=S)Nc2ccc3nc(N4CCN(CC)CC4)cc(C)c3c2)CC1	4µM*	i	10%	0%	-10	3.2µM*
Cc1ccc(SCC2(O)CCN(S(=O)(=O)c3ccc(Cl)cc3)CC2)cc1	0%	-37%	5%	-2%	-12	2%
O=C(NC1CCCC1)C(c1ccncc1)N(C(=O)c1csnn1)c1ccccc1 (stereo unspecified)	0%	i	1%	-2%	-11	-3%
O=C(Nc1sc2c(c1C(=O)O)CCCCC2)c1cccs1	?	-45%	-8%	11%	-42*	-19%
Cc1ccc2nc(SCC(=O)NC3CCCc4ccccc43)[nH]c2c1 (stereo unspecified)	8.9µM*	-13%	-1%	16%	-7	-9%
Cn1c(Cl)c(C=O)c2ccccc21	·	·	·	·	10	·
O=C(Cn1cc(Br)c(=O)[nH]c1=O)N1CCC2(CC1)OCCO2	·	·	·	·	4	·
CCCNc1nc(N)nc(-c2cc(Cl)ccc2OC)n1	11%	i	6%	8%	-3	-8%
C=CCc1ccccc1OCC(O)CN1CCN(c2ccccc2F)CC1 (stereo unspecified)	10µM*	-9%	-6%	1%	-4	-19%
O=C(NCc1ccccc1)c1cc(C2CC2)nc2ccccc12	·	·	·	·	-1	·
O=C(O)c1ccccc1NC(c1ccccc1)c1ccc(Cl)cc1 (stereo unspecified)	11µM*	i	5%	-6%	0	-11%
CCc1cccc2c(C(=O)Cn3cc(S(=O)(=O)N(CC)CC)ccc3=O)c[nH]c12	·	·	·	·	7	·
O=C(CN1CCN(c2nc(-c3cccs3)nc3ccccc23)CC1)N1CCCC1	·	·	·	·	-9	·
COc1ccc(S(=O)(=O)N2CCOc3ccccc32)cc1	3.5µM*	5%	-3%	4%	-1	?
CCN(CC)S(=O)(=O)c1ccc(C)c([N+](=O)[O-])c1	·	·	·	·	4	·
O=C(Nc1ccc(Cl)cc1)c1sccc1-n1cccc1	4.5µM*	i	16%	2%	-2	2%
O=C(Nc1cccc(F)c1)N(Cc1ccc(Cl)cc1)CC(O)C(F)(F)F (stereo unspecified)	5.6µM*	-32%	-19%	1%	1	?
CN1CCN(c2ccc(CNS(=O)(=O)c3ccc(F)cc3Cl)cc2)CC1	?	-16%	-2%	-2%	-1	20%
COc1cc(OC)c2c(C)c(CC(=O)NCCc3cccc(F)c3)c(=O)oc2c1	·	·	·	·	1	·
